Measured values taken from the supplement of paper PMC7184167.
Counter-ions that a name gives are not always drawn.

The compounds below were run on replication-induced senescent mouse newborn dermal fibroblasts (NBF) (assay: relative cell viability of senescent cells (fraction); higher = less killing of senescent cells). Conditions: 1 µM; 3 days.
Procedure: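 Replication-induced senescent newborn mouse skin fibroblasts (NBFs) in 24-well plates were treated with a Selleck FDA-approved drug library at 1 µM for 3 days.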
Compound `Cc1nc(Nc2ncc(C(=O)Nc3c(C)cccc3Cl)s2)cc(N2CCN(CCO)CC2)n1` [Dasatinib] has a relative cell viability of 1.39.
`NC(=O)N1c2ccccc2C=Cc2ccccc21` [Carbamazepine] gave a relative cell viability of 0.859.
`O=C(CCCCCCC(=O)Nc1ccccc1)NO` [Vorinostat (SAHA, MK0683)] gave a relative cell viability of 0.75.
`C#Cc1cccc(Nc2ncnc3cc(OCCOC)c(OCCOC)cc23)c1` [Erlotinib HCl (OSI-744)] gave a relative cell viability of 0.672.
